Drawing on PubChem BioAssay (NCATS), this text covers Potency for 34 molecules.

Results filed as inconclusive are left out. Calls of active or inactive are those of the source. Calls follow the shape of the dose curve; as a rule, active = well fitted inhibition curve with a large enough effect; inconclusive = small, poorly fitted or top-dose-only effect; inactive = flat fitted curve, though single readings scatter.

Experiment in all cases: qHTS profiling for inhibitors of Plasmodium falciparum proliferation (AID 504749); also: nearly all actives have a fitted effect of over 60% in size
Conditions in all cases: P. falciparum in erythrocytes, SYBR Green DNA, 72 h; series mostly up to 28.7 µM
On the technique in general: In qHTS, concentration-response curves come from the screen itself.

In one assay the test system is AS120. The procedure, abridged:
(§1)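 Infected RBCs, 0.3% parasitemia/2.5% Hct final; cpd 72 h, 37 C, 5% CO2; lysis buffer with saponin/triton/SYBR Green I, o/n RT dark; FI 485/535; norm. to artemisinin (0.29 uM) and DMSO.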

A further assay has as its system ATS189. In outline:
as §1

In a further assay the test system is ATS95. In outline: as §1
The test system of the next assay is C2A. In outline: as §1
In the next assay the test system is CP185. The procedure, abridged: as §1
A further assay relates to CP191. In outline: as §1
A further assay relates to CP192. The procedure, abridged:
as §1

The next assay deals with CP194. In outline:
as §1

The next assay has as its system CP201. In outline:
as §1

In another assay the test system is CP203. In outline: as §1
Potency is read from the fitted curve at half-maximal effect.

`CC(C)Cn1cnc2c(N)nc3ccccc3c21`: the Potency entry with AS120, in the assay with ATS189, in the assay with ATS95, with C2A, in the assay with CP185 and with CP191 was “inactive” in each case. The Potency entry in the assay with CP192, in the assay on CP194 and in the assay on CP201 was “inactive” each time.

On to `OC(Cn1cncn1)(Cn1cncn1)c1ccc(F)cc1F`, for which the Potency entry in the assay with AS120, with ATS189, with ATS95, in the assay on C2A, with CP185 and with CP191 was “inactive” in each case. Also, the Potency entry in the assay with CP192, with CP194 and with CP201 was “inactive” in each case.

Consider `CC(C)(C#N)c1cc(Cn2cncn2)cc(C(C)(C)C#N)c1`, for which the Potency entry in the assay on AS120, in the assay with ATS189, in the assay with ATS95, in the assay with C2A, in the assay on CP185 and in the assay on CP191 was “inactive” each time. The Potency entry in the assay with CP192, in the assay on CP194 and with CP201 was “inactive” in each case.

As for `O=S(=O)(O)CCS`, the Potency entry in the assay on AS120, in the assay with ATS189, with ATS95, in the assay with C2A, in the assay with CP185 and with CP191 was “inactive” throughout. Moreover, the Potency entry in the assay with CP192, with CP194 and in the assay with CP201 was “inactive” each time.

Consider `O=C(O)c1cc(=O)[nH]c(=O)[nH]1`, for which the Potency entry in the assay with AS120, in the assay with ATS189, in the assay on ATS95, with C2A, in the assay with CP185 and with CP191 was “inactive” each time. The Potency entry with CP194 and in the assay with CP201 was “inactive” in each case.

As to `CNC(=O)c1cc(Oc2ccc(NC(=O)Nc3ccc(Cl)c(C(F)(F)F)c3)cc2)ccn1`, the Potency is 10 µM (active) in the assay on AS120, 10.7 µM (active) with CP192 and 10.7 µM (active) in the assay on CP194.

Take `CNCC[C@H](Oc1cccc2ccccc12)c1cccs1`: the values for the Potency in the assay on AS120, with ATS95 and with CP191 were 11.2 µM (active), 7.94 µM (active) and 11.2 µM (active), respectively. The Potency result with CP201 was “inactive”.

Regarding `C[C@@H](NCCCc1cccc(C(F)(F)F)c1)c1cccc2ccccc12`, the Potency was 3.98 µM (active) with AS120; 7.08 µM (active) with ATS189; 7.08 µM (active) in the assay on ATS95; 8.91 µM (active) in the assay on C2A; 11.2 µM (active) with CP185; 13.5 µM (active) in the assay on CP194. For the same molecule, the results for the Potency with CP201 and in the assay on CP203 were 15.1 µM (active) and 10.7 µM (active), respectively.

With `COC(=O)Nc1nc2ccc(Sc3ccccc3)cc2[nH]1`, the Potency result with AS120, in the assay on ATS189, with ATS95, in the assay with C2A, in the assay on CP185 and with CP191 was “inactive” each time. For the same molecule, the Potency result in the assay with CP194 and in the assay on CP201 was “inactive” in each case.

As to `O=c1oc2c(O)c(O)cc3c(=O)oc4c(O)c(O)cc1c4c23`, the Potency with AS120 was 1.41 µM (active). Also, the Potency result with CP185 and in the assay with CP191 was “inactive” each time.

Turning to `COc1cc([C@@H]2c3cc4c(cc3[C@H](O)[C@H]3COC(=O)[C@H]23)OCO4)cc(OC)c1OC`, the Potency with AS120 was 5.01 µM (active); with ATS189 it was 3.55 µM (active); with ATS95 it was 8.91 µM (active); in the assay with CP191 it was 3.55 µM (active); in the assay with CP203, 12 µM (active).

For `CN1CCCC(n2nc(Cc3ccc(Cl)cc3)c3ccccc3c2=O)CC1` (centres undefined), the Potency entry with CP185, in the assay with CP192 and in the assay with CP194 was “inactive” in each case.

As for `CCCc1nc(C)c2c(=O)[nH]c(-c3cc(S(=O)(=O)N4CCN(CC)CC4)ccc3OCC)nn12`, the Potency entry in the assay on ATS189, in the assay on ATS95, in the assay on C2A, in the assay with CP185, in the assay with CP191 and in the assay on CP192 was “inactive” throughout. Further, the Potency entry in the assay with CP194, with CP201 and with CP203 was “inactive” in each case.

In the case of `CCn1cc(C(=O)O)c(=O)c2cc(F)c(N3CCNCC3)cc21`, the Potency entry with AS120, with ATS189, with ATS95, in the assay with C2A, in the assay on CP191 and in the assay on CP192 was “inactive” throughout. Besides, the Potency entry in the assay on CP201 was “inactive”.

Regarding `CCCCCCNC(=O)n1cc(F)c(=O)[nH]c1=O`, in the assay with C2A, the Potency is 12.6 µM (active).

Regarding `O=C(O)c1cn(C2CC2)c2cc(N3CCNCC3)c(F)cc2c1=O`, the Potency result with ATS189, in the assay with C2A and in the assay on CP191 was “inactive” each time.

As for `Nc1ccc(S(=O)(=O)Nc2ccccn2)cc1`, the Potency result in the assay on AS120, in the assay on ATS189, in the assay with C2A, in the assay on CP185, in the assay with CP191 and with CP192 was “inactive” in each case. The Potency result in the assay on CP194, in the assay on CP201 and in the assay on CP203 was “inactive” each time.

With `CCOC(=O)c1ccc(OC(=O)CCCCCN=C(N)N)cc1`, the Potency result with AS120, in the assay on ATS95, with C2A, in the assay with CP185, in the assay on CP192 and in the assay on CP194 was “inactive” in each case. Further, the Potency entry with CP201 and in the assay with CP203 was “inactive” throughout.

For `Oc1c(Cl)cc(Cl)c2cccnc12`, the Potency in the assay on AS120 is 11.2 µM (active); in the assay with ATS189, 8.91 µM (active); in the assay with ATS95, 7.94 µM (active); in the assay with CP185, 11.2 µM (active); in the assay with CP191, 11.2 µM (active). Besides, the Potency result in the assay on CP192 and in the assay on CP201 was “inactive” in each case.

As for `CCOC(=O)[C@H](CCc1ccccc1)N[C@H]1CS[C@H](c2cccs2)CN(CC(=O)O)C1=O`, the Potency result with ATS189, in the assay on ATS95, with C2A, in the assay with CP185, in the assay with CP191 and in the assay with CP192 was “inactive” each time. Besides, the Potency result in the assay with CP194 and in the assay on CP201 was “inactive” each time.

Regarding `COc1ccc(-c2ccc3cc(C(=O)O)ccc3c2)cc1C12CC3CC(CC(C3)C1)C2`, the Potency entry in the assay on AS120, in the assay with ATS189, in the assay with C2A, with CP185, with CP191 and in the assay with CP192 was “inactive” throughout. For the same molecule, the Potency result in the assay with CP194 and with CP201 was “inactive” each time.

For `CC(C)(C)C(=O)OCOP(=O)(COCCn1cnc2c(N)ncnc21)OCOC(=O)C(C)(C)C`, the Potency result in the assay with CP194 and in the assay with CP201 was “inactive” each time.

`CC1=CC(=O)c2ccccc2C1=O`: the Potency result with AS120, with ATS189, in the assay with ATS95, in the assay on CP185, in the assay on CP191 and in the assay with CP192 was “inactive” each time. Also, the Potency entry in the assay with CP194 and with CP201 was “inactive” throughout.

Turning to `CCn1cc(C(=O)O)c(=O)c2cc(F)c(N3CCNCC3)nc21`, the Potency result in the assay on ATS189, with ATS95, in the assay on C2A, in the assay on CP185, in the assay with CP191 and in the assay with CP192 was “inactive” throughout. In addition, the Potency entry in the assay on CP194 and in the assay on CP201 was “inactive” throughout.

On to `Nc1[nH]c(=O)ncc1F`, for which the Potency entry in the assay with AS120, in the assay on ATS189, in the assay with ATS95, in the assay with CP185, with CP191 and in the assay on CP192 was “inactive” throughout. Further, the Potency entry in the assay on CP194, in the assay on CP201 and in the assay on CP203 was “inactive” each time.

For the molecule `CN(Cc1cc(Br)cc(Br)c1N)C1CCCCC1`, the Potency entry in the assay on AS120, with ATS189, in the assay on C2A, in the assay on CP185, in the assay with CP191 and in the assay on CP192 was “inactive” each time. The Potency result with CP194 and with CP201 was “inactive” each time.

`C1CCC(C(CC2CCCCN2)C2CCCCC2)CC1` (centres undefined): the Potency in the assay on AS120 is 7.94 µM (active); in the assay with ATS189, 11.2 µM (active); in the assay on ATS95 it was 11.2 µM (active); in the assay with C2A it was 11.2 µM (active); in the assay on CP185, 10 µM (active); in the assay with CP191 it was 11.2 µM (active). The Potency in the assay on CP194 is 15.1 µM (active).

For `N[C@@H](Cc1ccc(O)c(O)c1)C(=O)O`, the Potency result in the assay on CP192, with CP194 and in the assay with CP201 was “inactive” throughout.

In the case of `CCCCOc1ccc(CC(=O)NO)cc1`, the Potency with AS120 is 3.55 µM (active); with ATS95, 3.55 µM (active); with C2A, 1.58 µM (active); in the assay on CP185, 3.98 µM (active); in the assay on CP191, 2.24 µM (active); with CP192, 4.05 µM (active).

`CNNCc1ccc(C(=O)NC(C)C)cc1`: the Potency result in the assay with AS120, in the assay on ATS189, with ATS95, in the assay on C2A, with CP185 and with CP192 was “inactive” each time. Further, the Potency result in the assay on CP194 and with CP203 was “inactive” each time.

For `CCOC(=O)c1ccc(C#Cc2ccc3c(c2)C(C)(C)CCS3)nc1`, the Potency entry in the assay on AS120, with ATS95, in the assay on CP192, in the assay with CP194 and in the assay with CP201 was “inactive” throughout.

Consider `CCn1cc(C(=O)O)c(=O)c2cc(F)c(N3CCN(C)CC3)cc21`, for which the Potency entry in the assay with CP192, with CP194 and in the assay on CP201 was “inactive” each time.

Consider `CC(N)C12CC3CC(CC(C3)C1)C2` (centres undefined), for which the Potency entry with C2A, in the assay on CP191 and with CP201 was “inactive” each time. Moreover, the Potency in the assay with CP203 is 12 µM (active).

Consider `COc1cccc(N(C)C(=S)Oc2ccc3c(c2)CCCC3)n1`, for which the Potency entry in the assay with ATS189, with ATS95, in the assay on C2A, with CP185 and with CP192 was “inactive” each time.
